Values joined by “and” are separate entries in the source; they are usually repeats but may differ in a detail not shown here. Equal values may be shown once. Results filed as inconclusive are left out. A structure can be active in one record and inactive in another. Active and inactive are the calls of the source.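 How the source made its calls, unless noted: active means compounds whose cell count with miR-34 switched on is under 0.7 times the count with it off; inactive means the rest.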
What was measured:
[1] = circadian clock period modulators, cell-based, LOPAC library, luminescence reporter (AID 2774; call rule not given here;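 further: values are relative to mean of DMSO wells on each plate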); details: circadian reporter cells, at 7 µM, actives lie on both sides
[2] = tested on: Hepatitis C virus NS3 helicase; test: HCV NS3 helicase inhibitors, primary screen, biochemical, fluorescence polarization, LOPAC1280 library (AID 687035; in the data active means inhibition above about 37%); details: Purified HCV NS3 helicase, Cy5-dT15 ssDNA binding fluorescence polarization; stronger effect = higher value; concentration not given here
[3] = Cy5 fluorescence quenching or enhancement artefacts, artefact control for HCV NS3 helicase inhibitor project, biochemical, LOPAC1280 (AID 687037; call rule not given here); details: Cy5-DNA-NS3h complex fluorescence interference counterscreen
[4] = sensitizers of A549 cells to miR-34 induction, primary screen, imaging, A549 dox-inducible miR-34, nuclei and caspase counts (AID 1347080); details: A549 miR-34 inducible, Hoechst nuclei count, 48 h
[5] = phospholipid biosynthesis inhibitors in animal cells, primary screen, cell-based, LOPAC library, screen 4 (AID 1347384; call rule not given here); details: phospholipid biosynthesis inhibition screen, at 10 µM
[6] = viability rescue of complex I mutant cybrids, primary screen, cell-based, galactose medium, ATP luminescence (AID 1645843;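 active means z-score of at least 1.8 in each of two replicates, scored against plate mean and spread of sample wells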;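 further: positive z means more ATP and so rescue of galactose-driven cybrid death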); details: complex I mutant cybrid cells, 72 h, stronger effect = higher value
[7] = survival rescue of mitochondrial mutant cells in low glucose, primary screen, MELAS cybrids, Rieske KO mouse fibroblasts, CellTiter-Glo (AID 1508586;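 active means mean z-score across replicates of 1.96 or higher in either the MELAS or the Rieske mutant cell line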;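 further: z relative to plate mean and SD of compound and empty wells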)
[8] = biological target: ATP-dependent translocase ABCB1 (Homo sapiens) (UniProt P08183); test: MDR1 (ABCB1) efflux transporter inhibition, cell-based (AID 377; in the data active means fluorescence slope change above about 50%); details: MDR1-expressing cells, fluorescent substrate accumulation slope; stronger effect = higher value; concentration not given here
ATP-dependent translocase ABCB1 (Homo sapiens), sequence (P08183 whole entry, looked up): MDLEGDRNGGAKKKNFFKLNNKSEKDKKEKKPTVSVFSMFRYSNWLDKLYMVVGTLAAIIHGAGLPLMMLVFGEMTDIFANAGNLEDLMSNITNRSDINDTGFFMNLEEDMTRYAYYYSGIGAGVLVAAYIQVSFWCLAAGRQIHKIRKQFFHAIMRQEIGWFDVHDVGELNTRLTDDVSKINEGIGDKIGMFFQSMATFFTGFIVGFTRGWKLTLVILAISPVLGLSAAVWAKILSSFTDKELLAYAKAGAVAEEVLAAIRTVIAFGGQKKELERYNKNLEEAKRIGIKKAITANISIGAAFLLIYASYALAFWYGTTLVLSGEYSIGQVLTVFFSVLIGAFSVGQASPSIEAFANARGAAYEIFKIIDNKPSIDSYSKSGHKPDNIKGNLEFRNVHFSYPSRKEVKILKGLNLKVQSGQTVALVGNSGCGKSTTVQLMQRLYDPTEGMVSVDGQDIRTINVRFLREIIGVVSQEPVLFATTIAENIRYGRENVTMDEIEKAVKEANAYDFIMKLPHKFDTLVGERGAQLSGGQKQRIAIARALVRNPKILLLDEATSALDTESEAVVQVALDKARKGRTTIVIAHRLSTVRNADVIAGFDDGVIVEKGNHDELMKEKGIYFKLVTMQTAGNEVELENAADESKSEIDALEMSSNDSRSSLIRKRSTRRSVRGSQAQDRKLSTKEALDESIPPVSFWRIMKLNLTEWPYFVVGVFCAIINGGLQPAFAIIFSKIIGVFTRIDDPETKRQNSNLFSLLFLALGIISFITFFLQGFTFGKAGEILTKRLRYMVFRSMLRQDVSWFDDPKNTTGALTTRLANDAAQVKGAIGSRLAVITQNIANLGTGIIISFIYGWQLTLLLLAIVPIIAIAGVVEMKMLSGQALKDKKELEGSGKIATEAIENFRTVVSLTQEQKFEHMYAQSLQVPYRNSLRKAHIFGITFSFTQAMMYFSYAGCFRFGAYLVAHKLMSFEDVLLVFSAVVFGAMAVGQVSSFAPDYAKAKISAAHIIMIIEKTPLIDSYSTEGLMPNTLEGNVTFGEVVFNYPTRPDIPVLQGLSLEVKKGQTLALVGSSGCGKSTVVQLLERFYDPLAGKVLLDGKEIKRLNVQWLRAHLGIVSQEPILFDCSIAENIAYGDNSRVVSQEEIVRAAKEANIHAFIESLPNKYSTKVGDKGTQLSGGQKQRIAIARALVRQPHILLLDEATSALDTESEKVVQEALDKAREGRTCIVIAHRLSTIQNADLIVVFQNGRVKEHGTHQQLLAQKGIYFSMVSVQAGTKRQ

[9] = hESC survival regulators, cell-based (AID 493140; call rule not given here;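 further: cells exposed to compounds for four days before counting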); details: human embryonic stem cell survival screen; stronger effect = higher value
[10] = liver-stage malaria parasite growth inhibition, primary screen, cell-based, HepG2, luciferase luminescence, HepG2 viability (AID 624349; in the data active means parasite load remaining mostly below about 12%, no sharp cut-off; inactive means mostly above about 10%;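 further: 100% = mean of DMSO negative control wells on the same plate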); details: P. berghei liver stage in HepG2, luciferase luminescence, concentration not given here; parasite load remaining: stronger effect = lower value; viability: measured here: HepG2 viability without parasites
[11] = biological target: NAD(+) hydrolase SARM1 (Homo sapiens) (UniProt Q6SZW1); test: SARM1 TIR NADase inhibitors, cell lysate, NAD-Glo luminescence (AID 1508614;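 active means compound whose remaining NAD level is above about 45 nM, limit read from the data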); details: SAM-TIR HEK293T lysate NADase, at 1 µM, stronger effect = higher value
NAD(+) hydrolase SARM1 (Homo sapiens), sequence (Q6SZW1 whole entry, looked up, the tested form may be a part): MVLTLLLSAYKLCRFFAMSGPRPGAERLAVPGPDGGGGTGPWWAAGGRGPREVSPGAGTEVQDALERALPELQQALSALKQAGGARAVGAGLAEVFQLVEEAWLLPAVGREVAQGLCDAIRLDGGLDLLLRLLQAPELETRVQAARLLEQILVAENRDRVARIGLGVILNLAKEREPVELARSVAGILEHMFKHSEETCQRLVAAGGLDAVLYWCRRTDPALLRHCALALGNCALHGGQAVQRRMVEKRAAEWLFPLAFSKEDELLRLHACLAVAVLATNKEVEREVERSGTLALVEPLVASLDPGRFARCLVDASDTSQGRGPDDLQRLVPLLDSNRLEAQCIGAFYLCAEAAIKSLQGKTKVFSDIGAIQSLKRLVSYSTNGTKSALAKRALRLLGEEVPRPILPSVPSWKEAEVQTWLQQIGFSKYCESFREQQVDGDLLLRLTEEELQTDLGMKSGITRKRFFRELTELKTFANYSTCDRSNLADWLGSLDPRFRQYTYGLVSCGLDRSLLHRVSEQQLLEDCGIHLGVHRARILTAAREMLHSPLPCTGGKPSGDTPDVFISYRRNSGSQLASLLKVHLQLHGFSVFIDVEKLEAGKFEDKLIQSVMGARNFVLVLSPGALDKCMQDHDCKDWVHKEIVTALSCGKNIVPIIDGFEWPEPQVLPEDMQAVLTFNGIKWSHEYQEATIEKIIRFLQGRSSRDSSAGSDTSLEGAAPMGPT

[12] = biological target: Mitogen-activated protein kinase 7 (Homo sapiens) (UniProt Q13164); test: ERK5 transactivation activators in reporter cells, primary screen, cell-based, HTS (AID 1508626;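 active means luciferase signal above three times the same-plate solvent-only control wells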;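 further: luciferase driven by Gal4-ERK5 fusion binding five Gal4 sites before minimal TATA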); details: HeLa Gal4-ERK5 transactivation, 18 h, at 5 µM, stronger effect = higher value
Mitogen-activated protein kinase 7 (Homo sapiens), sequence (Q13164 whole entry, looked up, the tested form may be a part): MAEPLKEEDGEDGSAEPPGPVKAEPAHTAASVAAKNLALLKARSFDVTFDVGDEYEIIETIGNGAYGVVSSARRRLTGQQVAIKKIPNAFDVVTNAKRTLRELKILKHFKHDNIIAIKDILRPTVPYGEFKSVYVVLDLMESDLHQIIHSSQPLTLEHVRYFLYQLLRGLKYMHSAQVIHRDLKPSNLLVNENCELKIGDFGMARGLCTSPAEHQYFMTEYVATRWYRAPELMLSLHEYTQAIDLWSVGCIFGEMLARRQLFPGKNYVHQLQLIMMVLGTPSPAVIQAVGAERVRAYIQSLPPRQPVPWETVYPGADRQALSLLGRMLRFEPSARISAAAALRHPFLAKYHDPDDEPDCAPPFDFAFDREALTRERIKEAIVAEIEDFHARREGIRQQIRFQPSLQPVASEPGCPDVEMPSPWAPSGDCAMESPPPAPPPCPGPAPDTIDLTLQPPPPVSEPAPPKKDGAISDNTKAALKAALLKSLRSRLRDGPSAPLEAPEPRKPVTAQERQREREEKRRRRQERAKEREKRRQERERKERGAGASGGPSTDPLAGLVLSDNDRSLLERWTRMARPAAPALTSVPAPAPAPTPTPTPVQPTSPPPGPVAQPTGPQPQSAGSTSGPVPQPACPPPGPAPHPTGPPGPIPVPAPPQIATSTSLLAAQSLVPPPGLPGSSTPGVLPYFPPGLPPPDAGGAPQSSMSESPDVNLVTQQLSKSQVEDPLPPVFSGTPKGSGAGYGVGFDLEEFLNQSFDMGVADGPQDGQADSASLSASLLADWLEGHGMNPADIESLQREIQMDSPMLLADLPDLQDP

[13] = stronger effect = lower value, cell number ratio, induced over uninduced
[14] = measured here: relative caspase fold change +Dox/-Dox
[15] = measured here: total cells with miR-34 induction, stronger effect = lower value
[16] = measured here: total cells without miR-34 induction
[17] = MELAS cybrid survival, CellTiter-Glo 48 h, stronger effect = higher value
[18] = Rieske KO mouse fibroblast survival, CellTiter-Glo 72 h

Row | Structure (SMILES) | period change [1] | inhibition [2] | fluorescence ratio (interference) [3] | fold change [4, 13] | fold change [4, 14] | cell count [4, 15] | cell count [4, 16] | outcome [5] | z-score [6] | z-score [7, 17] | z-score [7, 18] | fluorescence slope change [8] | survival [9] | parasite load remaining [10] | viability [10] | remaining NAD [11] | luciferase signal [12]
1 | CSC(=N)N | -0.11 h (inactive) | -4% (inactive) | 1 (inactive) | 1 (inactive) and 0.925 (inactive) | 1.64 and 1.46 | 10600 and 5770 | 10500 and 6230 | inactive | 0.095 (inactive) |  |  |  |  |  |  |  | 
2 | CNCCC(Oc1cccc2ccccc12)c1cccs1 (configuration not stated) |  |  |  | 0.825 (inactive) and 0.844 (inactive) and 0.922 (inactive) | 1.39 and 1.04 and 2.23 | 4830 and 5000 and 7370 | 5860 and 5930 and 7990 |  | -1.4 (inactive) and -1.81 (inactive) | -0.107 (inactive) | -1.06 |  |  |  |  |  | 
3 | CC1c2cccc(O)c2C(O)=C2C(=O)[C@]3(O)C(O)=C(C(N)=O)C(=O)C(N(C)C)[C@@H]3C(O)[C@@H]21 (some centres not stated) |  |  |  | 0.722 (inactive) and 0.743 (inactive) and 0.957 (inactive) | 1.04 and 0.719 and 0.385 | 5360 and 5020 and 8780 | 7420 and 6760 and 9180 |  |  | 4.12 (active) and 3.16 (active) and -0.469 (inactive) | 5.71 and 4.93 and -0.551 |  |  |  |  |  | 
4 | CO/N=C(\C(=O)N[C@@H]1C(=O)N2C(C(=O)O)=C(COC(C)=O)CS[C@H]12)c1csc(N)n1 (stereo in doubt) | -0.095 h (inactive) |  |  | 1.01 (inactive) and 0.948 (inactive) | 2.06 and 1.21 | 10500 and 9330 | 10300 and 9840 |  | 0.04 (inactive) | 0.18 (inactive) | -0.136 | 81.1% (active) | 16.2 (inactive) | 35.6% (inactive) and 93.3% (inactive) | 65.7% and 139% | 10 nM (inactive) | 152 AU (inactive)
5 | CNC(=O)[C@H]1O[C@@H](n2cnc3c(NCc4cccc(I)c4)ncnc32)C(O)[C@H]1O (some centres not stated) | -0.015 h (inactive) | -2% (inactive) | 0.9 (inactive) | 1.05 (inactive) and 1.03 (inactive) | 0.68 and 1.21 | 10000 and 5680 | 9560 and 5540 | inactive | 2.43 (active) |  |  |  |  |  |  |  | 
6 | CCCCC[C@H](O)/C=C/[C@@H]1[C@@H](C/C=C\CCCC(=O)O)[C@@H](O)C[C@H]1O |  |  |  |  |  |  |  |  | 0.625 (inactive) | -0.59 (inactive) | -0.344 |  | 95.3 (inactive) | 32.1% (inactive) | 102% |  | 
7 | NC1CONC1=O (configuration not stated) | -0.095 h (inactive) | -2% (inactive) | 1 (inactive) | 1.01 (inactive) and 0.986 (inactive) | 2.01 and 1.56 | 10700 and 9620 | 10600 and 9760 | inactive | 0.065 (inactive) and 0.91 (inactive) |  |  |  |  |  |  |  | 
8 | NC(=O)c1cc[n+](CC2=C(C(=O)O)N3C(=O)[C@@H](NC(=O)[C@@H](c4ccccc4)S(=O)(=O)[O-])[C@H]3SC2)cc1 | -0.015 h (inactive) | 4% (inactive) | 1 (inactive) | 1.02 (inactive) and 0.887 (inactive) | 2.31 and 1.36 | 10400 and 9300 | 10200 and 10500 |  | -0.05 (inactive) | 0.659 (inactive) | -0.267 |  | 7.17 (inactive) | 79.7% (inactive) | 103% | 10 nM (inactive) | 36 AU (inactive)
9 | COc1cc(CNC(=O)CCCCCCC(C)C)ccc1O | 0.135 h (inactive) | -5% (inactive) | 1 (inactive) | 1.08 (inactive) and 1.04 (inactive) | 0.866 and 1.07 | 10600 and 5720 | 9840 and 5480 | inactive | -0.085 (inactive) |  |  |  |  |  |  |  | 
10 | O=C1CC(c2ccc(O)cc2)Oc2cc(O)cc(O)c21 (configuration not stated) |  |  |  | 0.857 (inactive) and 0.936 (inactive) | 1.25 and 0.746 | 9030 and 10100 | 10500 and 10800 |  |  | -0.339 (inactive) | 0.634 | 29.7% (inactive) | 12.5 (inactive) | 129% (inactive) and 75.7% (inactive) | 105% and 74.5% |  | 
11 | N[C@@H](Cn1ccc(=O)c(O)c1)C(=O)O |  | -3% (inactive) | 1 (inactive) | 1.03 (inactive) and 0.872 (inactive) | 1.54 and 1.46 | 10200 and 9120 | 9910 and 10400 | inactive | 0.455 (inactive) |  |  |  |  | 61.9% (inactive) | 117% |  | 68 AU (inactive)
12 | CCOC(=O)C(CCc1ccccc1)NC1CCc2ccccc2N(CC(=O)O)C1=O (configuration not stated) |  |  |  | 0.901 (inactive) and 0.923 (inactive) and 1.08 (inactive) | 1.61 and 0.619 and 0.514 | 9200 and 8490 and 8200 | 10200 and 9200 and 7620 |  | 0.855 (inactive) and 0.665 (inactive) | 0.349 (inactive) and -0.387 (inactive) | -0.629 and -0.0664 |  |  |  |  |  | 

From PubChem BioAssay
